Only some compounds are listed: those with a hit (about 12% of all), similar ones and a draw of the others.
USP17 block: human USP17-like deubiquitinase inhibition | A8MUK1 | purified USP17, Ub-rhodamine cleavage fluorescence, 3 h | inhibition, % at 50 µM | 47,000 tested, 6.5% active
Target sequence (A8MUK1 whole entry, looked up): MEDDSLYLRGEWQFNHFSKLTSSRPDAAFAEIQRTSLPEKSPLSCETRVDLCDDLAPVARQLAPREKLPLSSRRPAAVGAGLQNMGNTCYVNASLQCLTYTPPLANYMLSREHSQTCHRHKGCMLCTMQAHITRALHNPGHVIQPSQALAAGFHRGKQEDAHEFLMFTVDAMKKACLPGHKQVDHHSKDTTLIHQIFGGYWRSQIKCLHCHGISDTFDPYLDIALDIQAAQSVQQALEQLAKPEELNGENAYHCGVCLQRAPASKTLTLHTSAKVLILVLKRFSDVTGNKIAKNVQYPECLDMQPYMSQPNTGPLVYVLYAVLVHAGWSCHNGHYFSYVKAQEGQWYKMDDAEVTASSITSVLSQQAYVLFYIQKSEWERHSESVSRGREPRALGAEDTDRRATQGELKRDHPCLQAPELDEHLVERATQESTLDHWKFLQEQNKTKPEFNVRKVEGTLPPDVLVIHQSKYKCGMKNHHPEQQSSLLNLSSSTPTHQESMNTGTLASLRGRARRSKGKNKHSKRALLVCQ
USP30 inh: inhibitors of human USP30 deubiquitinase | Q70CQ3 | purified USP30, Ub-rhodamine cleavage fluorescence | inhibition, % at 25 µM | 47,000 tested, 5.3% active | AID 1645860
USP28 block: human USP28 deubiquitinase inhibition. purified USP28, Ub-rhodamine cleavage fluorescence, 30 min. Q96RU2. 47,000 tested, 3% active. AID 1645857. inhibition, % at 25 µM
OTUD3 inh: blocks human OTUD3 ubiquitin-rhodamine cleavage | 47,000 tested, 0.7% active | inhibition, % at 25 µM | purified OTUD3, Ub-rhodamine fluorescence, 2 h | Q5T2D3
Numbers without * were called inactive. No stated cut-off is given here; in the data, active means inhibition above about 30%; inactive means the rest.

For CCc1nc(SCC(=O)N2CCCc3ccccc32)c2oc3ccccc3c2n1 the results were USP17 block 40*, USP30 inh -1, USP28 block 3 and OTUD3 inh -2.
`O=C(Nc1ccc2c(c1)OCCO2)c1cccc2nc3ccccc3nc12` gave USP17 block 41*, USP30 inh 75*, USP28 block 30 and OTUD3 inh 31*.
Screening CC(OC(=O)c1ccc(Cl)cc1)C(=O)NCC1CCCCC1 (stereo not drawn) returned USP17 block 26, USP30 inh 31*, USP28 block 15 and OTUD3 inh 10.
Screening CCn1c(Cn2cccn2)nc2cc(NC(=O)CC(C)C)ccc21 returned USP17 block 6, USP30 inh 20, USP28 block 18 and OTUD3 inh 1.
Screening O=C(c1ccccc1F)N(Cc1cccc(F)c1)C1CCS(=O)(=O)C1 (stereo not drawn) returned USP17 block 9, USP30 inh 27, USP28 block 14 and OTUD3 inh 14.
COc1ccc(CC(=O)OCC(=O)NC(c2ccccc2)c2ccccc2)cc1 was read as USP17 block 5, USP30 inh 30, USP28 block 13 and OTUD3 inh 9.
Screening COc1ccc(NC(=O)CSc2nnc3n(-c4ccccc4)c(=O)c4c5c(sc4n23)CN(C)CC5)cc1 returned USP17 block -4, USP30 inh -5, USP28 block 17 and OTUD3 inh -2.
O=C(CSc1nnnn1-c1ccccc1)c1ccc(-c2ccccc2)cc1 was read as USP17 block 0, USP30 inh 2, USP28 block -6 and OTUD3 inh 0.
Screening CC1CCCN(C(=O)c2cn(-c3ccc(S(=O)(=O)N4CCCC(C)C4)cn3)cn2)C1 (stereo not drawn) returned USP17 block 6, USP30 inh 38*, USP28 block 10 and OTUD3 inh 11.
For Cc1cc(C)c(S(=O)(=O)N2CCOCC2)cc1NC(=O)c1ccc2c(c1)OCO2 the results were USP17 block -2, USP30 inh 9, USP28 block 1 and OTUD3 inh 2.
For CCN(CC)S(=O)(=O)c1ccc(OC)c(Nc2nc(-c3ccccc3)nc3ccccc23)c1 the results were USP17 block 39*, USP30 inh -3, USP28 block 3 and OTUD3 inh 10.
For O=c1[nH]cnc2c(-c3ccccc3)nsc12 the results were USP17 block -5, USP30 inh -31, USP28 block -8 and OTUD3 inh -3.
For CCn1c(COc2ccccc2OC)nnc1SCc1ccccc1 the results were USP17 block -9, USP30 inh 9, USP28 block 1 and OTUD3 inh 2.
Screening CC1CC(=O)Nc2cc(S(=O)(=O)Nc3ccccc3Cl)ccc2S1 (stereo not drawn) returned USP17 block 11, USP30 inh 12, USP28 block 5 and OTUD3 inh 8.
For COc1ccccc1NC(=O)CN=C1NS(=O)(=O)C(c2ccc(F)cc2)=C1C the results were USP17 block 12, USP30 inh -3, USP28 block 1 and OTUD3 inh -6.
Cn1nc(C(=O)N2CCC3(CC2)OCCO3)c2c1-c1ccccc1OC2 was read as USP17 block 9, USP30 inh 18, USP28 block 6 and OTUD3 inh 6.
Cc1ccc(C)c(NC(=O)CCc2nc(CSc3nc4ccccc4o3)no2)c1 was read as USP17 block 15, USP30 inh 52*, USP28 block 20 and OTUD3 inh 39*.
`O=C(/C=C/c1ccc(Br)cc1)N1CCc2ccccc2C1` gave USP17 block 35*, USP30 inh -9, USP28 block 0 and OTUD3 inh 2.
For Cc1[nH]c2ccccc2c1CCNC(=O)/C(=C/c1ccccc1)NC(=O)c1ccccc1 the results were USP17 block 1, USP30 inh -11, USP28 block 2 and OTUD3 inh 1.
Fc1cccc(-n2cc(-c3noc(-c4ccncc4)n3)nn2)c1 was read as USP17 block 11, USP30 inh 18, USP28 block 4 and OTUD3 inh 4.
CNC(=O)[C@@]12CCC3(CCN(C(=O)c4cccc(Cl)c4)CC3)[C@@H]1CN(C)C2 was read as USP17 block -17, USP30 inh -15, USP28 block -7 and OTUD3 inh -4.
For Cc1nn(-c2nc3ccccc3[nH]2)c2c1C(c1cccs1)CC(=O)N2 (stereo not drawn) the results were USP17 block 52*, USP30 inh -18, USP28 block 31* and OTUD3 inh 10.
O=C(Nc1ccc2c(c1)OCO2)C1CC(=O)N(CCc2ccccc2)C1 (stereo not drawn) was read as USP17 block 44*, USP30 inh 6, USP28 block 9 and OTUD3 inh 13.
Screening Cc1cccc(NC(=O)Nc2nnc(CC(=O)NCc3ccccc3)s2)c1 returned USP17 block 73*, USP30 inh 3, USP28 block -5 and OTUD3 inh -1.
`Cc1nn(C)c(Cl)c1C1CCCN1Cc1nc(-c2ccoc2)no1` (stereo not drawn) gave USP17 block -30, USP30 inh -102, USP28 block -35 and OTUD3 inh -30.
For c1ccc(CCN2CCn3c(nc4ccccc43)C2)cc1 the results were USP17 block -156, USP30 inh inactive, USP28 block -226 and OTUD3 inh -178.
`COc1cccc(-c2cccc(CC3CN(C(=O)Cc4cccnc4)CCNC3=O)c2)c1` (stereo not drawn) gave USP17 block 10, USP30 inh 0, USP28 block 0 and OTUD3 inh 9.
Cc1ccc(C(O)Cn2cc(C(=O)Nc3ccccc3)nn2)cc1 (stereo not drawn) was read as USP17 block 25, USP30 inh 35*, USP28 block 18 and OTUD3 inh 9.
Screening COC(=O)c1ccc(S(=O)(=O)N2CC(c3nc4ccccc4[nH]3)C2)cc1 returned USP17 block -67, USP30 inh -62, USP28 block -17 and OTUD3 inh -16.
Screening CCC1=N[C@@]2(CC[C@@H]3CN(C(=O)Nc4ccccc4C)C[C@@H]32)C(=O)N1CC returned USP17 block -7, USP30 inh -6, USP28 block -4 and OTUD3 inh -3.
Screening CC(C)c1ccc(CNc2nc3ccncc3n(Cc3ccccc3)c2=O)cc1 returned USP17 block 10 and OTUD3 inh 1.
For COCCn1cnc2c(-c3ccccc3)cn(CC(=O)Nc3ccc4c(c3)OCO4)c2c1=O the results were USP17 block 40*, USP30 inh 1, USP28 block -7 and OTUD3 inh -6.
Screening Cc1ccccc1CNC(=O)Cn1c(=O)n(-c2ccccc2)c2ncccc21 returned USP17 block 47*, USP30 inh 14, USP28 block -10 and OTUD3 inh -3.
`O=C(NC1CC1)c1cc(-c2ccco2)nc2onc(-c3ccccc3)c12` gave USP17 block 31*, USP30 inh -131, USP28 block -9 and OTUD3 inh -3.
For COc1ccc(C2C(C(=O)NCc3ccccc3)=C(C)Nc3ncnn32)cc1 (stereo not drawn) the results were USP17 block -15, USP30 inh -5, USP28 block -8 and OTUD3 inh -3.

Bioassay records as filed in PubChem BioAssay.
